These results are taken from PubChem BioAssay AID488890 (Southern Research Specialized Biocontainment Screening …, 2010).

Each structure is given as a SMILES string. The whole screen tested about 320,000 compounds, of which about 1,300 (0.41%) were called active. Another 3% or so got no clear call; they are omitted. No rule for the calls is given here. A selection follows. Entries with a potency or affinity are not part of this list.

The experiment can be described thus: growth inhibition of non-replicating M. tuberculosis (AID 488890).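 Also: plate controls were DMSO cells for no effect and high antibiotic wells for full effect.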 Particulars: Mycobacterium tuberculosis non-replicating, at 25 µM, stronger effect = higher value.
Turning to `CN(Cc1ccccc1)C(=O)c1ccc(NC(=O)c2ccccc2)cc1`, the inhibition is -0.423%. `Cn1c(-c2ccccc2)cc2ccccc21`: the inhibition was -0.86%. `CCOc1c(C(N)=O)cc([N+](=O)[O-])cc1[N+](=O)[O-]`: the inhibition turned out to be 7.1%. As to `Cc1ccc(CNc2ccc([N+](=O)[O-])cc2C(N)=O)cc1`, the inhibition was -0.61%. For `COc1ccc(CCNC(=O)c2cc3cc(F)ccc3nc2C)cc1OC` the value was 2.52%; for `O=C(O)CCCN=CC1=C(O)CNC1=O`, 2.02%; for `COc1ccc(-c2oc3ccccc3c(=O)c2OCC(=O)O)cc1`, 6.78%.

In the case of `COc1ccccc1Oc1coc2cc(OCC(N)=O)ccc2c1=O`, the inhibition turned out to be 32.8%.

Regarding `COc1ccccc1-c1coc2cc(OC(=O)/C=C/c3ccccc3)ccc2c1=O`, the inhibition stood at 33.4%. On to `COc1ccccc1-c1coc2cc(OC(=O)N3CCOCC3)ccc2c1=O`, for which the inhibition was found to be 17.2%. For `COc1ccc(-c2oc3ccccc3c(=O)c2OC(C)=O)cc1` the value was 64.7%; for `CCOc1ccccc1Oc1coc2cc(OCC(=O)O)ccc2c1=O`, -6.12%. Take `CCC(=O)NCCNc1ccc([N+](=O)[O-])cn1`: the inhibition is -5.26%. Take `Cc1onc(C(N)=O)c1C(=O)Nc1ncc(C(F)(F)F)cc1Cl`: the inhibition was -30.8%. As to `Cc1ccc(C(=O)N2CCN(c3ccccc3F)CC2)cc1NC1=NC2CS(=O)(=O)CC2S1` (stereo unspecified), the inhibition was -2.79%. `CC(Cc1cccs1)NC(=O)Nc1cccc(Cl)c1` (stereo unspecified): the inhibition came out at 48.3%. Next, `CC(Cc1cccs1)NC(=O)c1cccs1` (stereo unspecified): 75.3%; `CNc1ccc(C2(O)C(=O)c3ccccc3C2=O)cc1`: 50.8%. `CCN(c1ccc(NC(=O)COC(=O)c2ccc(S(=O)(=O)N3CCCC3)cc2)cc1)C(C)C`: the inhibition came out at 11.1%.

In the case of `COC(=O)/C(=C1/Oc2ccc(C)cc2S1)C(F)(F)F`, the inhibition was 6.15%.

As to `COC(=O)/C(=C1/Oc2ccc(C(C)(C)C)cc2S1)C(F)(F)F`, the inhibition is 32.3%. Consider `CC(=O)c1cccc(NC(=O)CN(C)S(=O)(=O)c2ccccc2)c1`, for which the inhibition is 1.23%. On to `CC[C@H](C)[C@H](NC(=O)[C@H](Cc1ccc(O)cc1)NC(=O)[C@@H](N)C(C)C)C(=O)N[C@@H](Cc1cnc[nH]1)C(=O)N1CCC[C@H]1C(=O)N[C@@H](Cc1ccccc1)C(=O)O`, for which the inhibition is -4.04%. As to `CN(C)S(=O)(=O)c1ccc(N2CCCC2)c(C(=O)NNC(=O)c2ccccc2)c1`, the inhibition came to 37.4%. Turning to `COc1cc(/C=N/Nc2nc(C)cc(C)n2)ccc1OC(=O)c1ccco1`, the inhibition worked out at 23.8%. `O=c1oc(-c2cccs2)nc2ccc(Cl)cc12`: the inhibition is 79.1%. Regarding `O=c1cc(-c2cccs2)oc2ccc(Cl)cc12`, the inhibition was determined as 19.9%. Turning to `CC(NC(=O)CCNC(=O)c1ccco1)c1ccccc1` (stereo unspecified), the inhibition was -4.55%. For the molecule `CCCCCC1CC(CC(=O)Nc2ccc([N+](=O)[O-])cc2)C(=O)O1` (stereo unspecified), the inhibition is 29.9%. Consider `CCCCCCC1CC(CC(=O)Nc2ccc([N+](=O)[O-])cc2)C(=O)O1` (stereo unspecified), for which the inhibition was 46%. Turning to `OCCCC1CCCN(Cc2cn[nH]c2-c2ccc(F)cc2F)C1` (stereo unspecified), the inhibition was -4.41%. As to `COc1ccc(CC(=O)Nc2ccc(N3CCCCC3)cc2)cc1`, the inhibition was found to be 10.3%. `O=C(O)Cc1ccc(NC(=O)Nc2ccc3c(c2)OCO3)cc1`: the inhibition was -6.44%. Regarding `OC1CCN(Cc2ccc3ccccc3c2)CC1`, the inhibition is 12.5%.

`OC1CCN(Cc2cccc(Oc3ccccc3)c2)CC1`: the inhibition is -6.53%. Turning to `OCCN1CCN(Cc2ccc3ccccc3c2)CC1`, the inhibition turned out to be 0.76%. Consider `CC(C)(C)c1cc(CN2CCCCC2)cc(C(C)(C)C)c1O`, for which the inhibition was 16.6%. On to `CC1=NN(Cc2cc(C(C)(C)C)c(O)c(C(C)(C)C)c2)C(=O)C1`, for which the inhibition is -2.66%. For `CC(C)(C)c1cc(C(=S)N2CCN(CCO)CC2)cc(C(C)(C)C)c1O` the value was 19.5%; for `COCCCn1c(C)nnc1SCC(=O)NNC(=O)COc1ccc(Cl)cc1`, 0.75%; for `CSc1ccccc1C(=O)NCCSC(C)(C)C`, -2.18%. For the molecule `COc1ccccc1NC(=O)COc1ccc(/C=N/NC(=O)CSCc2cc(C)cc(C)c2)cc1`, the inhibition amounted to 8.98%. Turning to `CN(C)c1ccc(C(=O)Nc2ccc(O)c3c(=O)cc(-c4ccccc4Cl)oc23)cc1`, the inhibition came out at 7.25%. Turning to `O=C(Cn1cncn1)c1ccc(Cl)cc1`, the inhibition was -4.45%. For `CCOC(=O)N1N=C(C)CC1(O)c1ccc(Cl)cc1` (stereo unspecified) the value was -5.02%. Next, `CC1=NN(C(=O)Cc2ccccc2)C(O)(c2ccccc2)C1` (stereo unspecified): 7.51%; `CCC1=NN(C(=O)COc2ccccc2C)C(O)(c2ccncc2)C1` (stereo unspecified): -19%; `CC1=NN(C(=O)COc2ccccc2)C(O)(c2cccnc2)C1` (stereo unspecified): -18.8%.

For `COc1ccc(C(=O)Nc2ccc3nc(N4CCN(C)CC4)cc(C)c3c2)c(OC)c1`, the inhibition was 76%. For the molecule `CCc1nonc1NC(=O)c1oc2ccc(F)cc2c1C`, the inhibition was -7.95%. `CN1CCN(S(=O)(=O)c2ccc(NS(=O)(=O)c3ccccc3)cc2)CC1`: the inhibition was 2.91%. Consider `CC1CC(C)CN(C(=O)c2ccc(S(=O)(=O)N3CCCC3)cc2)C1` (stereo unspecified), for which the inhibition turned out to be 62.4%. Consider `Cc1cc(C(F)(F)F)nc(SCC(=O)c2cccc([N+](=O)[O-])c2)n1`, for which the inhibition was found to be 14.9%. On to `O=C(COC(=O)c1ccc(Cl)c(S(=O)(=O)N2CCOCC2)c1)NCc1ccco1`, for which the inhibition was -2.49%. In the case of `O=C(Cc1ccc(-c2ccccc2)cc1)OCC(=O)N1CCCC1=O`, the inhibition amounted to 16.6%. For `CN(C)c1ccc(-c2sc(Nc3ccccc3)n[n+]2-c2ccc(F)cc2)cc1`, the inhibition amounted to 60.9%. Turning to `CSc1ccc(-c2sc(Nc3ccccc3)n[n+]2-c2ccc(F)cc2)cc1`, the inhibition stood at 20.5%. Turning to `Cc1cc(C(=O)NCCC2=CCCCC2)c(C)o1`, the inhibition amounted to 15.7%. Take `O=C(NCc1ccccn1)C1CCC(CNS(=O)(=O)c2cccc3nsnc23)CC1` (stereo unspecified): the inhibition worked out at 0.68%. As to `O=C(Nc1ccccc1O)c1ccc(NS(=O)(=O)c2cccc3cccnc23)cc1`, the inhibition turned out to be 27.4%. For `Cc1ccc(/C=C(\NC(=O)c2ccccc2)C(=O)NC(Cc2ccccc2)C(=O)O)cc1` (stereo unspecified), the inhibition is -0.85%. On to `CC(=O)Nc1ccccc1/C=C/c1ccc2c(C)ccc(O)c2n1`, for which the inhibition turned out to be 77.9%. `Cc1ccc(O)c(CO)n1`: the inhibition came to 1.36%. Next, `CN1CCCN(C(=O)c2ccc(Cl)cc2)CC1`: -25.6%; `Cc1sc2nc(CSc3ccc([N+](=O)[O-])c(C(F)(F)F)c3)[nH]c(=O)c2c1C`: -14.8%; `CCCC1(CCC)NC(=O)N(CC(=O)N2CCN(C(=O)c3ccco3)CC2)C1=O`: 0.73%. As to `CNC(=O)COc1ccc(-c2nn(C)c(=O)c3ccccc23)cc1`, the inhibition is -6.01%. In the case of `Cn1nc(-c2ccc(OCC(N)=O)cc2)c2ccccc2c1=O`, the inhibition worked out at 27.5%. For `CCN1CCN(c2nc(N)c([N+](=O)[O-])c(Nc3cccc(C)c3)n2)CC1` the value was 71.8%; for `CCOC(=O)CNC(=O)N1CCc2ccc(NC(=O)c3ccccc3OC)cc2C1`, 44.4%; for `CCN(C(=O)COC(=O)c1cccc(S(=O)(=O)N2CCOCC2)c1)C1CCS(=O)(=O)C1` (stereo unspecified), -11%. With `Cc1cccc2c(=O)cc(C(F)(F)F)[nH]c12`, the inhibition was found to be 52.3%. As to `O=c1cc(C(F)(F)F)[nH]c2ccccc12`, the inhibition is -4.11%. For the molecule `O=C(O)CCCNS(=O)(=O)c1ccc(NCc2ccccc2)c(C(=O)O)c1`, the inhibition is -9.34%.

With `CC1=NN(C(=O)c2ccccc2Cl)C(O)(c2cccnc2)C1` (stereo unspecified), the inhibition was -11.1%. Take `CC1=NN(C(=O)c2ccccc2Br)C(O)(c2cccnc2)C1` (stereo unspecified): the inhibition came out at 1.25%. Take `O=C(c1ccccc1)N1N=C(c2ccccc2)CC1(O)C(F)(F)F` (stereo unspecified): the inhibition came out at 66.9%. Turning to `COC(=O)C1=NN(C(=O)c2ccc(C)cc2)C(O)(c2ccc(Cl)cc2)C1` (stereo unspecified), the inhibition is 68.2%. For `Nc1ccc(C(=O)N2N=C(c3ccccc3)CC2(O)C(F)(F)F)cc1` (stereo unspecified), the inhibition amounted to 18.4%. As to `CC1=NN(C(=O)CCc2ccccc2)C(O)(c2ccncc2)C1` (stereo unspecified), the inhibition is -17.3%.

In the case of `CCOC(=O)N1N=C(c2ccccc2)CC1(O)C(F)(F)F` (stereo unspecified), the inhibition is -6.72%. Regarding `CCC1(O)CC(C(=O)OC)=NN1C(=O)c1ccccc1` (stereo unspecified), the inhibition was 50.2%. Turning to `CC(=O)Nc1sc(C)c(C)c1C(=O)OCC(=O)Nc1ccccc1`, the inhibition is 6.17%.

Take `CSc1ncccc1C(=O)OCc1ccc([N+](=O)[O-])cc1`: the inhibition came out at 39.8%. With `COc1ccc(C(=O)N/N=C2\CCc3ccccc32)cc1OC`, the inhibition is -1.04%.

Regarding `Cc1cccc(NC(=O)C[n+]2ccccc2)c1`, the inhibition is 16.1%. `Cc1c(NC(=O)COC(=O)c2cc(-c3ccc(-c4ccccc4)cc3)nc3ccccc23)c(=O)n(-c2ccccc2)n1C`: the inhibition was -36%. For the molecule `NC(=O)c1nsc(C(=O)N(c2cccc(F)c2)C(C(=O)NCC2CCCO2)c2c[nH]c3ccccc23)c1N` (stereo unspecified), the inhibition came to 29.5%. For `O=C(c1ccccc1)N1N=C(c2ccc(F)cc2)CC1(O)C(F)(F)F` (stereo unspecified) the value was 67.9%; for `O=C(c1ccco1)N1N=C(c2ccc(Cl)cc2)CC1(O)C(F)(F)F` (stereo unspecified), 58%. On to `CC1=NN(C(=O)Cc2ccccc2)C(O)(c2cccnc2)C1` (stereo unspecified), for which the inhibition was -2.18%.

As for `CC1=NN(C(=O)c2ccco2)C(O)(c2ccccc2)C1` (stereo unspecified), the inhibition was 70.5%. `C=CCn1c(SCC(=O)Nc2ccccc2OC)nc2c([nH]c3ccccc32)c1=O`: the inhibition is -4.69%. On to `COc1ccccc1-c1nnc(SCc2nc3ccccc3[nH]2)n1C`, for which the inhibition is 25.9%.

With `O=C(Nc1cccc(F)c1)Nc1ccc2c(c1)C(=O)OC2`, the inhibition was -9.41%. As for `Cc1cccc(C)c1OCC(=O)NCC1COc2ccccc2O1` (stereo unspecified), the inhibition is -21%.

For the molecule `CCN1CCN(c2ccc(NC(=O)c3ccco3)cc2Cl)CC1`, the inhibition is -16.6%. Consider `CCOC(=O)Cc1c(C)nc2c(-c3cccc(Br)c3)cnn2c1C`, for which the inhibition was -10.5%. Take `CCOC(=O)Cc1c(C)nc2c(-c3ccccc3)c(C)[nH]n2c1=O`: the inhibition was 23.1%.

In the case of `CCOC(=O)Cc1cc(=O)n2[nH]cc(-c3ccc(Cl)cc3)c2n1`, the inhibition stood at 81.6%. Consider `CCOC(=O)Cc1c(C)nc2c(C#N)c[nH]n2c1=O`, for which the inhibition was -14.1%. Next, `CC1=CC(C)(C)Nc2ccc(OS(=O)(=O)c3ccc(C)cc3)cc21`: -0.67%; `CN(C)S(=O)(=O)n1ccnc1`: -7.18%. For `Oc1ccc(-c2nc3ncccn3c2Nc2ccc3c(c2)OCO3)cc1`, the inhibition worked out at 0.55%. For the molecule `c1cnc2nc(-c3ccc4c(c3)OCO4)cn2c1`, the inhibition was determined as 14.6%.

Consider `COCCn1c(SCC(=O)NC(=O)NC2CCCC2)nc2ccccc2c1=O`, for which the inhibition was -3.24%. Consider `CN(C)CCCNC(=O)CC1C[C@H](C(=O)N2CCOCC2)[C@@]2(CCC3CCCC3)c3[nH]c4ccccc4c3CCN2C1=O` (stereo partly specified), for which the inhibition turned out to be 48.7%.

For the molecule `CC(C)COc1ccc(Br)cc1CNC(C)(C)C`, the inhibition was determined as 72%. With `Cn1nnc(NCc2cc(Br)ccc2OCc2cccs2)n1`, the inhibition was 24.3%.

Regarding `C=CCOc1ccc(Br)cc1CNC(C)(C)C`, the inhibition stood at 54.2%.

As to `CC(C)(C)NCc1ccccc1OCc1cccs1`, the inhibition came to 6.2%.

By inhibition is commonly meant the change of the read-out against control, counted positive when it falls.
